{"source": "PubChem BioAssay (Tox21)", "note": "Activity calls are given as the source filed them. A call without a number means that no potency is given here. The call rests on the fitted dose curve; in most records, active means well fitted curve in the direction sought with a large enough effect in the repeat runs; inconclusive means weak or mixed curves; inactive means flat fitted curve, though single readings scatter.", "data": [{"experiment": "qHTS assay to test for compound auto fluorescence at 535 nm (green) in HEK293 cells (AID 720680)", "details": "green autofluorescence 485/535 nm; series mostly up to 46 µM", "excerpt": "U.S. Tox21 Program National Center for Advancing Translational Sciences [NCATS] NIH Chemical Genomics Center [NCGC] U.S. Environmental Protection Agency [EPA] National Institutes of Environmental Health Sciences [NIEHS] National Toxicology Program [NTP] U.S. Food and Drug Administration [FDA] Tox21 Assay Overview: Compound auto fluorescence often interferes with screening of the compound library against various biological targets and signaling pathways. Some of these compounds may have fluorophoric properties. Such properties may interfere with the assay outputs resulting in false positives and/or negatives. To decrease such complications and ensure the compound activities are relevant in terms of biological response, the Tox21 10K compound library was screened for auto fluorescence. From the fluorophores used as reporter signals in our screening assays, the auto fluorescence equivalencies of compounds against three fluorophores have been evaluated: Triamterene, Fluorescein and Rose Bengal sodium for blue, green and red fluorescence, respectively. The fluorescence intensities were measured using Excitation/Emission wavelengths at 405/460nm, 485/535nm and 540/590nm for blue, green and red labels, respectively. This assay includes the green fluorescence data.\nTox21 Assay Protocol Summary: 2,000 HEK293 cells in 5 uL of culture medium containing 10% dialyzed FBS per well were dispensed into black wall/clear bottom 1536-well plates using a Multidrop Combi Dispenser (Thermo Scientific). The assay plates were incubated for 4-5 hr at 37C to allow cell attachment to the well bottom, followed by the transfer of 23 nL compound or DMSO vehicle by a pintool work station (Kalypsys, San Diego, CA). After the assay plates were incubated overnight at 37C and 5% CO2, fluorescence intensities in the assay plates were measured by an Envision (PerkinElmer, Shelton, CT) plate reader using three labels for measuring blue, green and red fluorescence at […] 460, 535 and 590nm respectively.", "values": [{"smiles": "COC(COC(N)=O)C1=C(N2CC2)C(=O)C(C)=C(N2CC2)C1=O", "note": "(stereo not given)", "Potency": "inactive"}, {"smiles": "C[C@]12CC[C@H]3[C@@H](CCC4=C(O)C(=O)CC[C@@H]43)[C@@H]1CC[C@@H]2OC(=O)CCC1CCCC1", "Potency": "inactive"}, {"smiles": "CCNC1(c2cccs2)CCCCC1=O", "note": "(stereo not given)", "Potency": "inactive"}, {"smiles": "CNC(C)CC1CCCCC1", "note": "(stereo not given)", "Potency": "inactive"}, {"smiles": "CC[C@H]1[C@@H]2C[C@H]3[C@@H]4N(C)c5ccccc5[C@]45C[C@@H](C2[C@H]5O)N3[C@@H]1O", "note": "(stereo not given in full)", "Potency": "inactive"}, {"smiles": "Cc1ccc(N(SC(F)(Cl)Cl)S(=O)(=O)N(C)C)cc1", "Potency": "inactive"}, {"smiles": "CO/C=C(/C(=O)OC)c1ccccc1Oc1cc(Oc2ccccc2C#N)ncn1", "Potency": "inactive"}, {"smiles": "O=C(O)/C=C\\C(=O)O", "Potency": "inactive"}, {"smiles": "C=C[C@H]1CN2CC[C@H]1C[C@H]2[C@H](OC(=O)OCC)c1ccnc2ccc(OC)cc12", "Potency": "inactive"}, {"smiles": "CC(C)NC(C)Cc1ccc(I)cc1", "note": "(stereo not given)", "Potency": "inactive"}, {"smiles": "NC1=NC(=O)N2CC12", "note": "(stereo not given)", "Potency": "inactive"}, {"smiles": "CCOC(=O)C1(c2ccccc2)CCCN(C)CC1", "note": "(stereo not given)", "Potency": "inactive"}, {"smiles": "CCC1(C)CC(=O)NC(=O)C1", "Potency": "inactive"}, {"smiles": "c1ccc2c(c1)Sc1ccccc1N2C[C@@H]1CN2CCC1CC2", "Potency": "inactive"}, {"smiles": "C[C@]12CC[C@@H]3c4ccc(OC(=O)N(CCCl)CCCl)cc4CC[C@H]3[C@@H]1CC[C@@H]2OP(=O)(O)O", "Potency": "inactive"}, {"smiles": "CN[C@]1(c2ccccc2Cl)CCCCC1=O", "Potency": "inactive"}, {"smiles": "CCN1C[C@]2(COC)[C@H](O)C[C@H](OC)[C@@]34[C@@H]5C[C@@]6(O)[C@H](OC(=O)c7ccccc7)[C@@H]5[C@@](OC(C)=O)([C@@H]([C@H](OC)[C@H]23)[C@@H]14)[C@@H](O)[C@@H]6OC", "Potency": "inactive"}, {"smiles": "CCC/C=C/C=C/C(=O)O[C@H]1/C(=C/C(=O)OC)C[C@H]2C[C@H]([C@@H](C)O)OC(=O)C[C@H](O)C[C@@H]3C[C@H](OC(C)=O)C(C)(C)[C@](O)(C[C@@H]4C/C(=C/C(=O)OC)C[C@H](/C=C/C(C)(C)[C@]1(O)O2)O4)O3", "Potency": "inactive"}, {"smiles": "Cc1nnc2n1-c1sc(Br)cc1C(c1ccccc1Cl)=NC2", "Potency": "inactive"}, {"smiles": "Oc1cc[c]([Hg][Cl])cc1", "Potency": "inactive"}, {"smiles": "CN[C@@H]1C[C@@H](c2ccc(Cl)c(Cl)c2)c2ccccc21", "Potency": "inactive"}, {"smiles": "C=CCN1CC[C@]23c4c5ccc(O)c4O[C@H]2[C@@H](O)C=C[C@H]3[C@H]1C5", "Potency": "inactive"}, {"smiles": "CC(C)=CCN1CC[C@]2(C)c3cc(O)ccc3C[C@H]1[C@H]2C", "Potency": "inactive"}, {"smiles": "CC(=O)Oc1ccc2c3c1O[C@H]1[C@@H](OC(C)=O)C=C[C@H]4[C@@H](C2)N(C)CC[C@@]341", "Potency": "inactive"}, {"smiles": "CCC(=O)O[C@@](Cc1ccccc1)(c1ccccc1)[C@@H](C)CN(C)C", "Potency": "inactive"}, {"smiles": "C#CCN1CC(=O)N(COC(=O)C2C(C=C(C)C)C2(C)C)C1=O", "note": "(stereo not given)", "Potency": "inactive"}, {"smiles": "CC(C)C[C@H]1C(=O)N2CCC[C@H]2[C@]2(O)O[C@](NC(=O)[C@@H]3C[C@@H]4c5cccc6[nH]cc(c56)C[C@H]4N(C)C3)(C(C)C)C(=O)N12", "Potency": "inactive"}, {"smiles": "CCCCCc1cc(O)c2c(c1)OC(C)(C)c1ccc(C)cc1-2", "Potency": "inactive"}, {"smiles": "CC(=O)O[C@H]1CC[C@H]2[C@@H]3CCC4=CC(=O)CCC4=C3C=C[C@]12C", "Potency": "inactive"}, {"smiles": "NC(=O)CN1CC(O)CC1=O", "note": "(stereo not given)", "Potency": "inactive"}, {"smiles": "O=P1(N(CCCl)CCCl)NC(OO)CCO1", "note": "(stereo not given)", "Potency": "inactive"}, {"smiles": "CN1[C@@H]2CC[C@H]1CC(OC1c3ccccc3CCc3ccccc31)C2", "note": "(stereo not given in full)", "Potency": "inactive"}, {"smiles": "N#CC(C#N)=Cc1cc(O)c(O)c(O)c1", "Potency": "inactive"}, {"smiles": "C=CCC1([C@@H](C)CCC)C(=O)NC(=O)NC1=O", "Potency": "inactive"}, {"smiles": "O=C(NC(=O)c1c(F)cccc1F)Nc1ccc(Cl)c(Oc2ncc(C(F)(F)F)cc2Cl)c1", "Potency": "inactive"}, {"smiles": "CCCCc1ccc(C(=O)O)nc1", "Potency": "inactive"}, {"smiles": "Cc1cccc(C(C)c2cnc[nH]2)c1C", "note": "(stereo not given)", "Potency": "inactive"}, {"smiles": "CC(C)C[C@H](CN)CC(=O)O", "Potency": "inactive"}, {"smiles": "CC1(C)[C@H](C=C(Cl)Cl)[C@H]1C(=O)OCc1c(F)c(F)cc(F)c1F", "Potency": "inactive"}, {"smiles": "CN1c2ccccc2C(NCCCCCCC(=O)O)c2ccc(Cl)cc2S1(=O)=O", "note": "(stereo not given)", "Potency": "inactive"}]}]}
